ELG1 genotoxic – induces genotoxicity in HEK293T cells with luciferase-tagged ELG1; HEK293T ELG1-luciferase reporter, luminescence, 16 h; Potency, µM (series often up to 46 µM), without a hit: at the highest dose activity change, positive = activation, actives largely listed as activators; hit rate 1.3% among 330,000; further: % of control where 0% means no effect; nearly all actives have a fitted effect of over 60% in size
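Screening used a luciferase reporter fused to human ELG1 in HEK293T cells. Luminescence was read on a CCD plate imager after 16 hr exposure and 30 min ONE-Glo incubation.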
SMN2 splice up – SMN2 splice variant enhancement; AID 1458; Potency, µM (series often up to 46.1 µM), for the others: top-dose activity change, positive = activation, usual class: activators; HEK293 SMN2-luciferase splicing reporter, luminescence, 30-36 h; hit rate 2.8% among 210,000; further: % of control where 0% means no effect; nearly all actives have a fitted effect of over 55% in size
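HEK293 cells carry an SMN2 […]–luciferase reporter in which exon 7 inclusion puts luciferase in frame. Cells were plated 10-12 h before compound addition, then incubated 30-36 h at 37C. ONE-Glo luminescence was read; sodium butyrate at 4.5 mM final served as control.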
Rab9 prom act – activates the Rab9 promoter; hit rate 2.8% among 320,000; Potency, µM (top dose mostly 9.22 µM), without a hit: at the top dose activation, negative = inhibition, most hits filed as activators; Huh7 Rab9 promoter-luciferase reporter, luminescence, 24 h; further: % of control where 0% means no effect; nearly all actives have a fitted effect of over 60% in size
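Quantitative HTS format; Huh7 Rab9-luciferase reporter cells (1500/well) receive compound 2 h post-plating, incubate 24 h at 37 °C, then get luciferase reagent for 10 min before luminescence reading.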
Luc counter – blocks Kinase-Glo luciferase, a counter-screen artifact; Q27757; Kinase-Glo luciferase, ATP luminescence, 8 min; Potency, µM (doses to about 38.3 µM), without a hit: at the highest dose activity change, negative = inhibition, hits mostly inhibitors; hit rate 0.28% among 200,000; AID 1379; further: on the % scale 0 is the no-effect control and ±100 the full control effect; nearly all actives have a fitted effect of over 60% in size
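Compounds were added to a substrate mix at pH 7.2 (50 mM imidazole, 10 uM ATP, within the enzyme's linear range), followed by Kinase-Glo detection reagent; luminescence was measured after 8 minutes at ambient temperature.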
FLuc modulator – firefly luciferase modulation, counter-screen for miR-21 project; P08659; purified FLuc, Km substrates, luminescence inhibition; Potency, µM (doses to about 57.5 µM), for the others: top-dose activity change, negative = inhibition, hits mostly inhibitors; hit rate 6.9% among 360,000; AID 588342;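 further: plate controls were vehicle for no effect and reference inhibitor for full effect; nearly all actives have a fitted effect of over 55% in size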
Target sequence (P08659 whole entry, looked up): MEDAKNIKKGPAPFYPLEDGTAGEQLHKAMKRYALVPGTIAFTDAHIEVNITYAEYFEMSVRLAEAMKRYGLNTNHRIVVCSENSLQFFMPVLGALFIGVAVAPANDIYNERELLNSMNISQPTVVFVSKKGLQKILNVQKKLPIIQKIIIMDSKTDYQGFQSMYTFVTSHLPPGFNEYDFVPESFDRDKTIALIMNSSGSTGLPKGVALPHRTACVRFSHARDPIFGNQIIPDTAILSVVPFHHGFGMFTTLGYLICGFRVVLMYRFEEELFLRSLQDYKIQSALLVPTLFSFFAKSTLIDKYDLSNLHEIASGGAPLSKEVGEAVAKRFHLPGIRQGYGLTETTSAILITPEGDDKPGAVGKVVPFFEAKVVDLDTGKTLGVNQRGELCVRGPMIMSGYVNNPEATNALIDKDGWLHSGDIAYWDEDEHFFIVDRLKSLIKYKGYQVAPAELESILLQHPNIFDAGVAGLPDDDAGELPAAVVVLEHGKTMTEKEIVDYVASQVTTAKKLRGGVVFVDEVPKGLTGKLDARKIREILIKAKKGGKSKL
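Purified P. pyralis luciferase (10nM final) with 10uM D-luciferin and 10uM ATP (Km levels) in 50mM Tris acetate pH 7.5, 10mM Mg acetate, 0.01% Tween-20, 0.05% BSA; qHTS 6-point titration, ~60 µM downward; luminescence read.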
NPC1 prom act – NPC1 promoter activation; Huh7 NPC1 promoter luciferase reporter, 24 h; Potency, µM (doses to about 9.22 µM), without a hit: top-dose activation, usual class: activators; hit rate 2.4% among 320,000; further: % of control where 0% means no effect; nearly all actives have a fitted effect of over 60% in size
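Luminescence read-out of NPC1 promoter-driven luciferase in stably transfected Huh7 cells; compounds delivered in DMSO and left 24 h at 37C, 5% CO2, qHTS titration format.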
* marks the source's active call; other numbers are inactive results; ? = inconclusive; . = no result given; [ ] = dose if it differs, or a comment. The list is not random: actives were taken first. Their share in the collection is about 7.3%. The call rests on the fitted dose curve; in most records, active means well fitted curve in the direction sought with a large enough effect; inconclusive means small, poorly fitted or top-dose-only effect, or another doubt; inactive means no such curve, though single readings can be large; an effect the other way counts as inactive or inconclusive. Potency means the concentration at half of the fitted maximal effect.

SMILES	ELG1 genotoxic	SMN2 splice up	Rab9 prom act	Luc counter	FLuc modulator	NPC1 prom act
CCOC(=O)c1ccc(COC(=O)c2ccc3c(c2)-c2ccccc2C3=O)cc1	-1%	-20%	0%	-2%	1%	-6%
O=C(c1cc2ccccc2oc1=O)N1CCN(c2ncccn2)CC1	18µM*	2%	?	-3%	21µM*	19%
Cc1cc(/C(N)=N/OC(=O)c2cccc(Cl)c2)no1	?	.	15%	.	6.7µM*	2%
CC(=O)C1=C(C)N(Cc2ccccc2)C(=O)N[C@H]1c1cccs1	-1%	2%	-1%	-2%	2%	-5%
Cc1ccc(-c2cc(C(=O)N3CCN(S(=O)(=O)c4ccc(Br)cc4)CC3)[nH]n2)cc1C	.	.	.	.	-3%	.
Nc1cc(N)nc(SCCN2CCCCC2)n1	2%	-22%	-5%	-5%	6%	-4%
CCCCn1c(CCNC(=O)c2cccs2)nc2ccccc21	-4%	9%	29%	4%	4%[2.3 µM]	3.5µM*
CCOc1ccc(NC(=O)CSc2nnc(Cc3csc(C)n3)o2)cc1	-1%	.	0%	.	2%	-9%
CO[C@H]1C[C@@H]2CC[C@@H](C)[C@@](O)(O2)C(=O)C(=O)N2CCCC[C@H]2C(=O)O[C@H](C(C)C[C@H]2CC[C@@H](O)[C@H](OC)C2)CC(=O)[C@H](C)/C=C(\C)[C@@H](O)[C@@H](OC)C(=O)[C@H](C)C[C@H](C)/C=C/C=C/C=C/1C (stereo partly drawn)	.	-9%	.	.	.	.
CNC(=S)N/N=C/c1cn(CCOc2ccc(OC)cc2)c2ccccc12	5%	?	-3%	-1%	21µM*	-1%
COc1ccc2oc(=O)c(-c3nc(C)cs3)cc2c1	?	14µM*	2.8µM*	?	?	?
COc1cccc(OC)c1C(=O)Nc1sc2c(c1C#N)CCC2	-4%	.	13%	.	-5%	12%
O=C(CSc1nc(-c2ccccc2)nc2c1Cc1ccccc1O2)Nc1ccc(C(=O)O)cc1	0%	-15%	7%	-3%	7.6µM*	4%
CC(C)c1ccc(NC(=S)NC2CCCCCC2)cc1	?	13µM*	?	2%	17µM*	?
O=C(N/N=C/c1cc2c3c(c1O)CCCN3CCC2)c1ccccc1O	-12%	-102%	-26%	-1%	24µM*	-9%
CCN(CC(=O)NC(=O)Nc1ccccc1F)Cc1ccccc1	18µM*	.	1%	.	2%	-8%
CN(C)c1ccc(N=Cc2ccco2)cc1	?	-25%	9%	11µM*	4.8µM*	12%
CCOC(=O)c1c(-c2ccccc2)nc2ccc(C)cn12	?	5%	2.2µM*	-5%	9.5µM*	3.5µM*
Cc1ccc(Cn2c(C)c3cnn(CC(=O)NC4CCCC4)c(=O)c3c2C)cc1	12%	.	1.3µM*	.	?	?
CCCc1cc(C(=O)NCc2cccnc2)no1	6%	-3%	4%	-1%	-2%	-2%
Cc1ccc(C(=O)OCC(=O)c2ccc(CC(=O)N3CCOCC3)s2)c(C)c1	1%	.	-1%	.	17µM*	1%
COc1cccc(OCc2cc(C(=O)N3CCN(c4ccccc4OC)CC3)no2)c1	17%	.	?	.	15µM*	?
Cc1cc(C)c2nc(N(CCCN(C)C)C(=O)C3=COCCO3)sc2c1	11%	.	3%	.	3%	-5%
COc1cccc2c(=O)c(SC(F)(F)C(F)C(F)(F)F)c(C)[nH]c12 (stereo not drawn)	6%	11%	9%	-3%	-14%	-14%
Cc1ccsc1/C=N/Nc1ccc(F)cc1F	?	.	2.2µM*	.	12µM*	?
SMILES	ELG1 genotoxic	SMN2 splice up	Rab9 prom act	Luc counter	FLuc modulator	NPC1 prom act
Cn1c(SCC(=O)c2ccccc2)nnc1-c1ccccn1	?	.	3.5µM*	.	17µM*	?
C=CCNC(=O)/C(C#N)=C/c1ccc(SC)cc1	11%	0%	3%	-2%	12µM*	0%
Nc1ccc(N=Nc2ccccc2)c(N)c1	.	28µM*	.	.	.	.
Cc1cc2c(cc(C(=O)N3CCC(C(=O)N4CCCC4)CC3)n2Cc2c(F)cccc2Cl)o1	-8%	-30%	-7%	1%	-3%	-1%
Cc1cc(NC(=O)c2ccc(F)cc2)n(C)n1	5%	.	0%	.	-27%	0%
Cc1cccc(C(=O)OCC(=O)N2CCC(c3ccccc3)=N2)c1O	13%	.	1%	.	-1%	0%
CCOCC(=O)Nc1nc2ccccc2s1	?	14µM*	?	-5%	24µM*	3.2µM*
CCCCCCOC(=O)c1ccc(N)cc1	?	.	?	.	11µM*	?
CCc1ccc(OCC(=O)N/N=C\c2ccco2)c([N+](=O)[O-])c1	11%	3%	6%	-1%	11µM*	11%
Cc1sc(NC(=O)C2C3CCC(O3)C2C(=O)O)nc1-c1ccc(CC(C)C)cc1 (stereo not drawn)	?	20%	20%	0%	15µM*	7%
CCOc1ccc(N=C(NC#N)SCC)cc1	-2%	-13%	-2%	3%	-14%	-1%
O=C(O)Cc1ccc(NC(=O)c2cnccn2)cc1	0%	-7%	0%	-9%	?	-1%
O=C(CCCn1c(=S)[nH]c2ccccc2c1=O)N1CCN(c2cccc(Cl)c2)CC1	1%	-12%	-3%	1%	-3%	-2%
Cc1ccc(N/C=C/C(=O)C(C)(C)C)c(O)c1	10%	4%	17%	1%	19µM*	4%
CC(C)Cc1c2c([nH]c(=S)c1C#N)CCCC2	1%	-12%	-5%	-2%	-16%	-4%
CC(C)(C)C(=O)COC(=O)c1cc2ccccc2cc1O	?	?	1%	-5%	6.7µM*	-1%
Cc1sc(NC(=O)/C=C/c2ccco2)c(C(=O)O)c1C	?	.	?	.	5.4µM*	?
COc1ccc2oc3ccccc3c(=O)c2c1	-7%	.	0%	.	3%	-3%
O=C(COc1ccccc1Br)c1ccc2c(c1)OCO2	2%	.	6%	.	?	22%
CC1CN(C(=O)Nc2ccc3c(c2)OCO3)CC(C)O1 (stereo not drawn)	?	25%	27%	-4%	17µM*	27%
Cc1cccc(NS(=O)(=O)c2cc(C(=O)OCC(=O)Nc3cc(C)on3)ccc2C)c1	1%	-3%	2%	2%	6%	-5%
N/C(=N\OC(=O)c1cccnc1)c1ccc(Cl)cc1Cl	?	13%	?	1%	?	12%
CC(=O)c1cccc(N=C2NC(=O)CS2)c1	-1%	-7%	3%	16%	1%	2%
Cc1onc(-c2ccccc2)c1C(=O)N/N=C/c1ccccc1OC(C)C	-15%	.	0%	.	-3%	-7%
COc1cccc(-c2nc(SCC(=O)N3CCc4ccccc43)c3c(=O)n(C)c(=O)n(C)c3n2)c1	.	.	.	.	0%	.
